According to PubChem BioAssay (Tox21):
Records with an inconclusive call do not appear. The source made the active and inactive calls. Unless noted, the call rests on the fitted dose curve; in most records, active means well fitted curve in the direction sought with a large enough effect in the repeat runs; inconclusive means weak or mixed curves; inactive means no such curve, though single readings can be large; an effect the other way counts as inactive or inconclusive.

What was measured:
[1] = A CellTox Green Cytotoxicity Assay to monitor cytotoxicity in HEK293 cells - 16 hour (AID 1224888); further: nearly all actives have a fitted effect of over 35% in size; further: potency means the concentration at half of the fitted maximal effect
Method in brief: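 HEK293 cells, 600/well, were preincubated 5 hours and then exposed to compounds at 37 C for up to 40 hours. A cell-impermeant cyanine dye staining dead-cell DNA was read by fluorescence at 0, 8, 16, 24, 32 and 40 h time points.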

[2] = qHTS RealTime-Glo MT Cell Viability Assay in HepG2 cells - 0 hour (AID 1224889); further: nearly all actives have a fitted effect of over 50% in size
Method in brief: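 Compound treatment began 5 h after plating HepG2 cells (600/well) with NanoLuc luciferase and prosubstrate. Plates stayed at 37 C for 40 h; luminescence was captured at six time points, 0 h through 40 h.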

[3] = A CellTox Green Cytotoxicity Assay to monitor cytotoxicity in HepG2 cells - 8 hour (AID 1224890); further: nearly all actives have a fitted effect of over 45% in size
Method in brief: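 HepG2 cells, 600/well, preincubated 5 h with CellTox Green dye, then exposed to Tox21 compounds in DMSO at 37 C for up to 40 h. Dead-cell DNA fluorescence read at the indicated time point.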

[4] = qHTS assay to identify small molecule antagonists of the estrogen receptor alpha (ER-alpha) signaling pathway using the BG1 cell line in the presence of 0.1 nM 17-beta-estradiol - cell viability counter screen (AID 1259241); further: nearly all actives have a fitted effect of over 40% in size
Method in brief: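 Estradiol-stimulated (0.1 nM) VM7Luc4E2 cells exposed to compounds 22 hr; viability measured by fluorescence of cleaved CellTiter-Fluor substrate after 30 min.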

[5] = qHTS assay to identify small molecule antagonists of the androgen receptor (AR) signaling pathway using the MDA cell line in the presence of 0.5 nM R1881 - cell viability counter screen (AID 1259242); further: nearly all actives have a fitted effect of over 45% in size
Method in brief: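 MDA-kb2 cells (MMTV-luciferase, AR/GR responsive) were treated with compounds plus 0.5 nM R1881 (final) for 16 hr at 37C, 0% CO2. Viability was then read in the same wells as live-cell protease fluorescence (CellTiter-Fluor, 30 min).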

[6] = target: Estrogen receptor (Homo sapiens) (UniProt P03372); assay: qHTS assay to identify small molecule antagonists of the estrogen receptor alpha (ER-alpha) signaling pathway using the BG1 cell line in the presence of 0.1 nM 17-beta-estradiol (AID 1259244); further: nearly all actives have a fitted effect of over 50% in size
Method in brief: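 VM7Luc4E2 cells (endogenous full-length ER-alpha, 4×ERE-luciferase), kept 5 days in phenol red-free, charcoal-stripped FBS medium; 4,000 cells/well. Compounds added with 0.1 nM (final) 17beta-estradiol, 22 hr at 37C; luminescence read with ONE-Glo after 30 min.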

[7] = qHTS assay to identify small molecule HDAC inhibitors (AID 1259364); further: top concentration of the series differs between compounds; nearly all actives have a fitted effect of over 45% in size
Method in brief: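 Wild-type HCT-116 cells, plated overnight at 37 C, exposed to compounds 2 hr at 37 C; luminogenic HDAC-Glo substrate then added 30 min at room temperature. Luminescence reports relative endogenous class I/II HDAC activity.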

[8] = qHTS assay to identify small molecule HDAC inhibitors - cell viability counter screen (AID 1259365); further: series mostly up to about 92 µM; nearly all actives have a fitted effect of over 50% in size
Method in brief: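 After overnight seeding at 1,500 cells per well, wild-type HCT-116 cultures took up compounds in DMSO for 2hr at 37 C. Viable cell content came from luminescence with CellTiter-Glo.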

[9] = qHTS assay to identify small molecule agonists of the sonic hedgehog signaling (Shh) pathway - cell viability counter screen (AID 1259366); further: nearly all actives have a fitted effect of over 50% in size
Method in brief: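 Same-well cytotoxicity read. Gli1-Luc reporter 3T3 cells; compounds 24hr, 37C/5% CO2; CellTiter-Fluor fluorescence.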

[10] = qHTS assay to identify small molecule antagonists of the sonic hedgehog signaling (Shh) pathway - cell viability counter screen (AID 1259367); further: nearly all actives have a fitted effect of over 55% in size
Method in brief: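 NIH/3T3-derived Gli1-Luc reporter cells (2,000 per well) rested 4 hr at 37 C, then received DMSO compounds plus conditioned medium. After 23 hr of treatment, CellTiter-Fluor was added for 1 hr at 37C and fluorescence read.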

[11] = qHTS assay to identify small molecule agonists of the sonic hedgehog signaling (Shh) pathway (AID 1259368; calls by dose curve;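 further: NIH/3T3-derived 3T3Gli1-Luc cells carrying a stable Gli1-driven firefly luciferase reporter; series mostly up to about 92 µM; nearly all actives have a fitted effect of over 15% in size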)
Method in brief: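 NIH/3T3-derived 3T3Gli1-Luc cells with stably integrated Gli1-driven firefly luciferase, 2,000 cells/well, compounds added after 4 hr. Incubated 24 hr at 37C, 5% CO2; luminescence read after 30 min with luciferase reagent at room temperature.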

[12] = qHTS assay to identify small molecule antagonists of the sonic hedgehog signaling (Shh) pathway (AID 1259369; calls by dose curve; further: nearly all actives have a fitted effect of over 45% in size)
Method in brief: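 NIH/3T3-derived Gli1-Luc reporter cells plated 4 h, dosed with compound, then stimulated with conditioned medium for 24 h at 37 C. Firefly luciferase luminescence read after 30 min with detection reagent at room temperature.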

[13] = target: Estrogen receptor beta (Homo sapiens) (UniProt Q92731); assay: qHTS assay to identify small molecule agonists of the estrogen receptor beta (ER-beta) signaling pathway (AID 1259377; active means well fitted activation curve with a large enough effect in the signal ratio in the repeat runs, not every such curve was filed as active; the % refers to the signal ratio)
Method in brief: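 Read-out: beta-lactamase FRET fluorescence. Cell line: ER-beta-UAS-bla HEK293T in 2% charcoal-stripped FBS. Exposure: 16 hr at 37C. Substrate step: 2 h at room temperature.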

[14] = target: Estrogen receptor beta (Homo sapiens) (UniProt Q92731); assay: qHTS assay to identify small molecule antagonists of the estrogen receptor beta (ER-beta) signaling pathway (AID 1259378; active means well fitted inhibition curve with a large enough effect in the signal ratio in the repeat runs, not every such curve was filed as active; the % refers to the signal ratio)
Method in brief: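 ER-beta-UAS-bla HEK293T (GripTite) cells in 2% charcoal-stripped FBS medium were preincubated 6 hr at 37C, dosed with compound, then stimulated with 1 nM E2 (final) for 16 hr; beta-lactamase reporter read by B/G FRET fluorescence after 2 hr substrate loading.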

[15] = qHTS assay to identify small molecule agonists of the androgen receptor (AR) signaling pathway in the presence of an antagonist - cell viability counter screen (AID 1259379);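 further: MDA-kb2 human breast cancer cells carrying an MMTV luciferase reporter; series mostly up to about 92 µM; nearly all actives have a fitted effect of over 25% in size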
Method in brief: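 MDA-kb2 cells (MMTV-luciferase, AR/GR), 3,000/well, 5 h attachment, then 3.0 µM nilutamide (final) and compounds at 15 concentrations. Viability by CellTiter-Fluor fluorescence after 16 h at 37 °C, 0% CO2, in the reporter wells.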

[16] = qHTS assay to identify small molecule agonists of the estrogen receptor beta (ER-beta) signaling pathway - cell viability counter screen (AID 1259380); further: nearly all actives have a fitted effect of over 30% in size
Method in brief: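 ER-beta-UAS-bla HEK293T cells in medium with 2% charcoal-stripped FBS, pre-incubated 6 hr, then treated 16 hr at 37C. Cytotoxicity read in the same wells by CellTiter-Glo luminescence after 30 min at room temperature.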

[17] = qHTS assay to identify small molecule antagonists of the estrogen receptor beta (ER-beta) signaling pathway - cell viability counter screen (AID 1259382); further: series mostly up to about 92 µM; nearly all actives have a fitted effect of over 55% in size
Method in brief: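 ER-beta-UAS-bla HEK293T cells in 2% charcoal-stripped FBS medium, treated with compound plus 1 nM 17-beta-estradiol for 16 h at 37C. Viability read by CellTiter-Glo luminescence after 30 min at room temperature in the same wells.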

[18] = qHTS assay to identify small molecule phospholipidosis (PLD) inducers (AID 1259344; active means well fitted curve in the direction sought with a large enough effect; an effect the other way counts as inactive or inconclusive)
Method in brief: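 HepG2 cells on collagen I, attached 4 h at 37 C, were co-treated with compound and LipidTOX Red dye for 24 h at 37 C, then fixed with paraformaldehyde plus Hoechst 33342 and imaged by high-content microscopy for phospholipid accumulation.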
On the % scale 0 is the no-effect control and ±100 the full control effect.

Sequence of Estrogen receptor (Homo sapiens) (P03372 whole entry, looked up): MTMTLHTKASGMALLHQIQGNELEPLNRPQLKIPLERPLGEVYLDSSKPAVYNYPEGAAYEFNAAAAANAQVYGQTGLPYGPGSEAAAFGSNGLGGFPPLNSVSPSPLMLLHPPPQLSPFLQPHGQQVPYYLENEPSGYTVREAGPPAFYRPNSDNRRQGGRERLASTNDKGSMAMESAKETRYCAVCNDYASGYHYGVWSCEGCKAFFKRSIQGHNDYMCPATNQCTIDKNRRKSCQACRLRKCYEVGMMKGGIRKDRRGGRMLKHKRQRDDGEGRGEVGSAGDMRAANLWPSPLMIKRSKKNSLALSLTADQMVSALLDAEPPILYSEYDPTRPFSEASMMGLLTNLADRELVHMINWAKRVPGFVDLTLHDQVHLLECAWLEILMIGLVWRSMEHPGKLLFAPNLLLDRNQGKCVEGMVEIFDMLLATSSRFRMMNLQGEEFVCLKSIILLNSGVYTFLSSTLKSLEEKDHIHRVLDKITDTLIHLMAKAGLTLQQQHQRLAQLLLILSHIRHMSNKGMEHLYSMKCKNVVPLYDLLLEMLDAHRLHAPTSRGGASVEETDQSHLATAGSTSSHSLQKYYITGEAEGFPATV
Sequence of Estrogen receptor beta (Homo sapiens) (Q92731 whole entry, looked up): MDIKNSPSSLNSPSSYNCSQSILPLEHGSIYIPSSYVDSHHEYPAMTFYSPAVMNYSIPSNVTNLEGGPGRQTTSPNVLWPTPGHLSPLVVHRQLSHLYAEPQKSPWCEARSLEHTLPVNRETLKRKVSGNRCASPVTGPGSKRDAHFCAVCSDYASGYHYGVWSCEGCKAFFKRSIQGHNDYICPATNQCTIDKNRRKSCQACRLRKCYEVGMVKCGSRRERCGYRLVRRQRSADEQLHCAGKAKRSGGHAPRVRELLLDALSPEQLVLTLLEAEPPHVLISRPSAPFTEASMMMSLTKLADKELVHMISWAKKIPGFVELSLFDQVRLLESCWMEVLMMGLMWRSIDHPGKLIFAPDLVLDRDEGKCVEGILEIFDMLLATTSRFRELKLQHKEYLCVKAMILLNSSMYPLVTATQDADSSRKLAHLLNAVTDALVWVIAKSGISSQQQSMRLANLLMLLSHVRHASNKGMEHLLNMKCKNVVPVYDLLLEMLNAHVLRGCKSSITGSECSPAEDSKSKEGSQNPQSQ

CC(=O)C1C(=O)C=C(C)OC1=O (centres undefined)
inactive: Potency [1] | Potency [2] | Potency [3] | outcome [4] | outcome [5] | outcome [6] | Potency [7] | outcome [8] | outcome [9] | outcome [10] | outcome [11] | Potency [12] | Potency [13] | Potency [14] | outcome [15] | outcome [16] | outcome [17]

CCOCCOCC
inactive: Potency [1] | Potency [2] | Potency [3] | outcome [4] | outcome [5] | outcome [6] | Potency [7] | outcome [8] | outcome [9] | outcome [11] | Potency [12] | Potency [13] | Potency [14] | outcome [15] | outcome [16] | outcome [17]

C=CCSSCCC
inactive: Potency [1] | Potency [2] | Potency [3] | outcome [4] | outcome [5] | outcome [6] | Potency [7] | outcome [8] | outcome [9] | outcome [10] | outcome [11] | Potency [12] | Potency [13] | Potency [14] | outcome [15] | outcome [16] | outcome [17]

CC(C)CO
inactive: Potency [1] | Potency [2] | Potency [3] | outcome [4] | outcome [5] | outcome [6] | Potency [7] | outcome [8] | outcome [10] | outcome [11] | Potency [12] | Potency [13] | outcome [15] | outcome [16]

CC(=O)CCc1ccc(OC(C)=O)cc1
inactive: Potency [1] | Potency [2] | Potency [3] | outcome [4] | outcome [5] | outcome [6] | Potency [7] | outcome [8] | outcome [9] | outcome [10] | outcome [11] | Potency [12] | Potency [13] | Potency [14] | outcome [15] | outcome [16] | outcome [17]

CCCC(=O)OC/C=C(\C)CCC=C(C)C
inactive: Potency [2] | Potency [3] | outcome [4] | outcome [5] | outcome [6] | Potency [7] | outcome [8] | outcome [9] | outcome [10] | outcome [11] | Potency [12] | Potency [13] | Potency [14] | outcome [15] | outcome [17]
active: Potency [1] 54.9 µM

O=C(O)c1cc2ccccc2nc1C(=O)O
inactive: Potency [1] | Potency [2] | Potency [3] | outcome [4] | outcome [5] | outcome [6] | Potency [7] | outcome [8] | outcome [9] | outcome [10] | outcome [11] | Potency [12] | Potency [13] | Potency [14] | outcome [15] | outcome [17]

CC1=C(C(=O)O)N2C(=O)[C@@H](NC(=O)[C@H](N)C3=CCC=CC3)[C@H]2SC1
inactive: Potency [1] | Potency [2] | Potency [3] | outcome [4] | outcome [5] | outcome [6] | PLD induction [18] 0.229% [at 7.66 µM] | outcome [11] | Potency [12] | Potency [13] | outcome [15] | outcome [17]

CC1(C)Cc2cccc(N)c2O1
inactive: Potency [1] | Potency [2] | Potency [3] | outcome [4] | outcome [5] | outcome [6] | Potency [7] | outcome [8] | outcome [9] | outcome [10] | outcome [11] | Potency [12] | outcome [15] | outcome [16] | outcome [17]

CCCCCCC1(C)CCC(=O)O1 (centres undefined)
inactive: Potency [1] | Potency [2] | Potency [3] | outcome [4] | outcome [5] | outcome [6] | Potency [7] | outcome [8] | outcome [9] | outcome [10] | outcome [11] | Potency [12] | outcome [15] | outcome [16] | outcome [17]

Cc1cccc(Cl)c1
inactive: Potency [1] | Potency [2] | Potency [3] | outcome [4] | outcome [5] | Potency [7] | outcome [8] | outcome [9] | outcome [10] | outcome [11] | Potency [12] | Potency [13] | Potency [14] | outcome [15] | outcome [16] | outcome [17]

CCCCOC(=O)[C@H](C)O
inactive: Potency [1] | Potency [2] | Potency [3] | outcome [4] | outcome [5] | outcome [6] | Potency [7] | outcome [9] | outcome [10] | outcome [11] | Potency [12] | outcome [15] | outcome [16] | outcome [17]

OC1OCCOC1O (centres undefined)
inactive: Potency [1] | Potency [2] | Potency [3] | outcome [4] | outcome [5] | outcome [6] | Potency [7] | outcome [9] | outcome [10] | outcome [11] | Potency [12] | outcome [15] | outcome [16] | outcome [17]
